Assay outcomes (PubChem BioAssay)
PKD1 inh: inhibitors of human PKD1 kinase, biochemical, fluorescence polarization; Serine/threonine-protein kinase D1 (Homo sapiens), Q15139; PKD1 kinase fluorescence polarization assay; inhibition, % (test concentration not listed); hit rate 0.056% among 200,000
GRK2 inh: compounds blocking aptamer binding on GRK2 – biochemical, human GRK2, bead flow cytometry, HTS, primary screen; hit rate 0.59% among 330,000; AID 488847, 2010; FAM-aptamer displacement from GRK2; inhibition of aptamer binding, % at 10 µM;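 active = inhibition of aptamer binding above 40%, roughly 3 SD of noise, on plates passing a quality check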;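 also: median bead fluorescence of bound FAM aptamer so fluorescent compounds give negative values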
VLA-4 inh: inhibition in human VLA-4 binding assay, primary screen, VLA-4 allosteric modulator project, MLPCN library, flow cytometry, VLA-4 expressing cells. AID 2557, 2010. hit rate 0.2% among 330,000. ligand binding flow cytometry. inhibition, % (about 7 µM as worked out from the volumes in the protocol). Integrin alpha-4 (Homo sapiens), P13612
LANA-H2A inh: blockers of LANA interaction with H2A/H2B – biochemical, FP readout, HTS, primary screen; Protein LANA1 (Human herpesvirus 8 type P (isolate GK18)), Q9QR71; cell-free LANA-H2A/H2B peptide, fluorescence polarization; inhibition, % (no concentration beside the values); hit rate 0.6% among 320,000; AID 2629, 2010; in the data active = inhibition mostly above about 10%, no sharp cut-off; inactive = mostly below about 6.7%
Target sequence (Q9QR71 whole entry, looked up): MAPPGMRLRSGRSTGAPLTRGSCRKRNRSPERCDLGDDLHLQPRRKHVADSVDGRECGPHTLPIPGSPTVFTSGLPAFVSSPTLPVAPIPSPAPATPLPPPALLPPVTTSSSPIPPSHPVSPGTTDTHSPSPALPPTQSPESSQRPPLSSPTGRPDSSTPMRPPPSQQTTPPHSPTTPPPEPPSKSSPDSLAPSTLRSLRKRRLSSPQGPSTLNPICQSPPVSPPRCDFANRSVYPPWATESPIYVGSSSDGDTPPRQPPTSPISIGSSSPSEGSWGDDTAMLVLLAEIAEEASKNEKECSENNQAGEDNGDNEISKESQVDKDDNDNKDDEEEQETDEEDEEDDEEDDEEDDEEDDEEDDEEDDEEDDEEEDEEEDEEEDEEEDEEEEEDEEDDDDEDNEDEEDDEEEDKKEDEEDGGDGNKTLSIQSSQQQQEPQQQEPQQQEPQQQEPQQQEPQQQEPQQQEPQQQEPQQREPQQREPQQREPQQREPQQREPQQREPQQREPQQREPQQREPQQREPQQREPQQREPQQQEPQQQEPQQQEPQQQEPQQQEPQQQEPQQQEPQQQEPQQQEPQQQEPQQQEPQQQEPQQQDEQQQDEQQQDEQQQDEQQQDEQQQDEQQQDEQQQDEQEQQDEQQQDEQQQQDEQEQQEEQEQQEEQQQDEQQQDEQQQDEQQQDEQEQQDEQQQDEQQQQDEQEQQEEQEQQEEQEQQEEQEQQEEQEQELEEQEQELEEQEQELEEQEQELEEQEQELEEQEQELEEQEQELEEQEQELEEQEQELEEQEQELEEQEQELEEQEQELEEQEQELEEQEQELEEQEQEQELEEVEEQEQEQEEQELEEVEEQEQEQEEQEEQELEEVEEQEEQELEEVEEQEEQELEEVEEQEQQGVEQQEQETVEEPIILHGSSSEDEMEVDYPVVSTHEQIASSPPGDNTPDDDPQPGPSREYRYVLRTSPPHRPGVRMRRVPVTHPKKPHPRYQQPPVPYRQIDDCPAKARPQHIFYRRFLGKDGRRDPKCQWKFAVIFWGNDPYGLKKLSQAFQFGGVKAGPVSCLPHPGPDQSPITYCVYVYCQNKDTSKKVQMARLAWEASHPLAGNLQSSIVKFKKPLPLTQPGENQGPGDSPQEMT
HDAC3 inh: HDAC3 deacetylase inhibitors, primary screen, biochemical, fluorescence, cell-free homogeneous; Histone deacetylase 3 (Homo sapiens), O15379; recombinant HDAC3, fluorogenic peptide/trypsin coupled; inhibition, % at 8.3 µM; hit rate 0.15% among 320,000; in the data active = inhibition above about 26%, passing the limit was not always enough
Pemphigus Ab inh: inhibitors of pemphigus antibody binding to DSG3, primary screen, biochemical, bead-based, flow cytometry, scFv-GFP | Desmoglein-3 (Homo sapiens), P32926 | DSG3-coupled beads, scFv-anti-DSG3-GFP binding; stronger effect = lower value | binding (percent of control), % at 10 µM | hit rate 0.48% among 310,000 | AID 588358, 2011;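 active = binding more than 3 SD below its plate's average and above zero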
A number is an active result; n = inactive; u = inconclusive; x = no result given; + = active, no number. Most compounds without a hit are left out; they make up all but 1.8% or so of the library. Rule as the data show it, unless noted: active = inhibition above about 50%; inactive = the rest.

SMILES | PKD1 inh | GRK2 inh | VLA-4 inh | LANA-H2A inh | HDAC3 inh | Pemphigus Ab inh
COC(=O)C(Cc1ccccc1)NC(=O)CNC(=O)c1ccc(Br)cc1 (centres undefined) | x | n | n | n | n | x
O=C(Cn1c(=O)c2sccc2n(Cc2cccc([N+](=O)[O-])c2)c1=O)NCCc1ccccc1 | n | n | n | n | n | n
O=C(CN1C(=O)C2CCCN2C(=O)c2ccccc21)Nc1ccccc1-n1cccc1 (centres undefined) | n | n | n | 30 | n | x
CCC(=O)c1ccc(OCc2ccc(C(=O)OC)cc2)cc1 | n | n | n | 14 | n | n
C[C@H](NC(=O)c1ccccc1Cl)C(=O)OCc1cn2cc(Cl)ccc2n1 | x | n | n | 14.6 | n | n
COc1ccc(Cl)cc1NC(=O)C/C(C)=N/NC(=O)C(=O)NCc1ccccc1 | x | n | n | 15 | n | n
CCOC(=O)c1nn(-c2ccc(F)cc2)c(=O)cc1OCC(=O)N1CCN(c2ccccc2)CC1 | x | n | n | x | x | n
Cc1ccc(NC(=O)C(c2ccccc2)N2CCN(CC(=O)NC3CC3)CC2)cc1 (centres undefined) | x | n | n | n | n | n
CCC(=O)N(CC)c1nc(-c2ccc(OC)cc2)cs1 | n | n | n | n | n | 73
Oc1ccc(/C=N/NC(=S)Nc2cccnc2)c(O)c1O | x | x | x | x | x | 53
O=C(C1CC(=O)N(c2ccccc2F)C1)N1CCOCC1 (centres undefined) | x | n | n | n | n | n
CC1=C(C(N)=O)C(c2ccc(Br)cc2)n2nc(CCCO)nc2N1 (centres undefined) | x | n | n | 16 | n | n
Cc1ccccc1OCC(=O)Nc1ccccc1-c1ccccc1 | x | n | n | n | n | 8.5
CCN(CC)S(=O)(=O)c1ccc(N2CCN(C)CC2)c(NC(=O)c2cc(=O)c3ccccc3o2)c1 | x | n | n | n | n | n
Nc1cc(OC(=O)c2ccco2)nn1S(=O)(=O)c1ccc(F)cc1 | n | n | n | n | 85 | x
Cc1cc2c(=O)oc(-c3ccccc3Br)nc2s1 | x | x | x | x | x | n
CCCCCCCCOc1ccc(C(=O)O)cc1 | x | n | n | 112 | n | n
CCC1(c2ccc(F)cc2)NC(=O)N(CC(=O)NC2CCCCCC2)C1=O (centres undefined) | x | n | n | n | n | x
C=CC[C@H](CC(=O)N[C@H](CO)Cc1ccccc1)C(=O)N[C@@H](COC(=O)[C@@H](CC=C)CC(=O)OC(C)(C)C)Cc1c[nH]c2ccccc12 | x | n | n | 19 | 32 | n
CCOc1ccc(N(C)S(=O)(=O)c2ccc(-c3ccc(=O)[nH]n3)s2)cc1 | x | n | n | 15 | n | u
O=C(CNC(=O)c1cccc(-n2cnnn2)c1)Nc1ccc(F)c(F)c1 | x | n | n | n | n | n
CSCCNC(C)=O | n | 61 | n | n | n | x
CN1CCN(C2=Nc3ccccc3Oc3ccc(Cl)cc32)CC1 | n | n | n | 14 | n | x
Cc1ccc(N2C(=O)C(NC(=O)c3ccccc3F)(C(F)(F)F)C3=C2CC(C)(C)CC3=O)cc1 (centres undefined) | n | 75.0 | n | n | n | n
O=C(COc1ccc(Cl)cc1Cl)c1ccc[nH]1 | x | n | n | n | n | n
SMILES | PKD1 inh | GRK2 inh | VLA-4 inh | LANA-H2A inh | HDAC3 inh | Pemphigus Ab inh
Cc1cc(=O)oc2cc(OCC(=O)Nc3ccc(S(=O)(=O)N(C)C)cc3)ccc12 | x | n | n | n | n | 71
CC(=O)c1cccc(OC(=O)C2=CC=CN3CCS(=O)(=O)N=C23)c1 | x | n | n | 46.9 | n | n
CCCCN(C(=O)CSc1nnc(-c2ccc(OC)cc2)n1C(C)C)c1c(N)n(Cc2ccccc2)c(=O)[nH]c1=O | n | n | n | n | n | n
Cc1c(Cl)cccc1NC(=O)CCN1C(=O)NC(C)(C)C1=O | x | x | x | x | x | n
C[C@]12c3[nH]c4cc(-c5ccco5)ccc4c3CCN1C(=O)[C@@H](CC(=O)NCC13CC4CC(CC(C4)C1)C3)C[C@@H]2C(=O)N1CCOCC1 | x | n | x | x | x | n
COc1ccc(-n2cc(C(=O)O)c3ccccc3c2=O)cc1 | n | n | n | n | n | n
COc1cc(NC(=S)NC(=O)c2cccs2)ccc1NC(=O)C(C)C | n | n | n | 37 | n | n
O=C(Nc1ccnn1C1CCN(Cc2cc(Cl)ccc2O)CC1)C1CC1 | x | n | n | n | n | u
C[C@]12c3[nH]c4ccccc4c3CCN1C(=O)C(CC(=O)NCc1cccc(C(F)(F)F)c1)C[C@@H]2C(=O)N1CCOCC1 (some centres undefined) | x | n | n | + | n | n
CCCOc1ccc(C(=O)N(Cc2cccs2)C2CCS(=O)(=O)C2)cc1 (centres undefined) | x | n | n | n | n | n
CC(C)c1ccc(NC(=S)NCc2cccs2)cc1 | n | n | n | n | n | n
CN(CC(=O)Nc1cccc(F)c1)C(=O)c1ccccc1-n1cnnn1 | x | x | x | x | x | n
Cc1ccc(N2CC(C(=O)Nc3nnc(SCCN4CCOCC4)s3)CC2=O)cc1C (centres undefined) | x | n | n | n | n | x
Cc1cc2cc(CNC(=O)Nc3ccccc3)ccc2[nH]1 | n | n | n | n | n | 76
CCOC(=O)c1c[nH]c2c(Cl)ccc(Cl)c2c1=O | n | n | n | n | n | x
CN(C)c1ccc(/C=N/NC(=O)CNC(=O)c2ccc3c(c2)OCCO3)cc1 | n | n | n | 25 | n | n
CCOC(=O)C1=C(C)C/C(=N\NC(=O)c2ccccc2O)CC1 | x | n | n | 17 | n | n
CC(=O)Nc1ccc2c(c1)ncn2-c1ccccc1 | x | n | n | n | n | n
CCNc1c2c3c(cccc3n(C)c1=O)C(=O)c1ccccc1-2 | n | n | n | 44 | n | x
O=C1N=c2ccccc2=C1c1[nH]c(=S)[nH]c1O | n | n | n | 12 | n | n
C#CCOCCOCCOCCNc1nc(N2CCN(C(=O)CCCCCCCCCCNC(=O)[C@H](CCCN=C(N)N)n3cc(C[C@@H](C)CC)nn3)CC2)nc(N2CCN(C(=O)CCCCCCCCCCNC(=O)[C@@H]([C@H](C)CC)n3cc(CCCCCN)nn3)CC2)n1 | x | n | n | n | 33 | x
Cc1ccc(Cn2cc(C(=O)c3ccc(F)cc3)c(=O)c3cc4c(cc32)OCCO4)cc1 | n | n | n | n | n | 0.5
O=C(O)C[C@H]1c2cc(F)ccc2S(=O)(=O)N1C1CCCCC1 | x | n | n | n | n | n
Cc1cc(O)c(C(=O)/C=C/c2cccc([N+](=O)[O-])c2)c(=O)o1 | x | n | n | 16 | n | n
CCOC(=O)c1c(-c2ccccc2)c[nH]c1C | x | x | x | x | x | 70
COc1ccc(CCNC(=O)CCOc2ccc(C(C)(C)C)cc2)cc1OC | x | n | n | n | n | x
Cc1ccc([C@@H]2CC(=O)[C@@H]3CN(S(=O)(=O)c4ccc(C)cc4)[C@H](c4ccc(Cl)cc4)C[C@@H]3N2S(=O)(=O)c2ccc(Cl)cc2)cc1 | x | x | x | x | x | n
O=c1[nH]c(CN2CCN(S(=O)(=O)c3ccc(Cl)cc3)CC2)nc2cc(Cl)ccc12 | n | n | n | n | n | n
